The target of assay [1] is Cellular tumor antigen p53 (Homo sapiens) (UniProt P04637). Kind of assay: Primary qHTS for small molecule compounds that upregulate eGFP-tagged delta133p53alpha (in N-terminal) cells. (AID 2060322). Note: series mostly up to about 56 µM; nearly all actives have a fitted effect of over 75% in size. To be noted: NCI-H358 eGFP-delta133p53alpha fluorescence, 24 h; activation: hits give high values. Summed up:
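NCI-H358 cells pre-induced 24 h with 10 ng/ml doxycycline to express N-terminal eGFP-delta133p53alpha, then dosed 24 h at 37C without doxycycline; fixed, Hoechst-stained, GFP intensity by laser scanning cytometry, normalized to DMSO (0%) and 57.5 uM 5-azacytidine (100%).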
In general terms: qHTS replaces the single test concentration by a dilution series.

The target in assay [2] is Aldehyde dehydrogenase, mitochondrial (Homo sapiens) (UniProt P05091). Kind of assay: qHTS for Inhibitors of the Aldehyde Dehydrogenase Family (ALDH2) Primary screen (AID 2061308). Note: nearly all actives have a fitted effect of over 55% in size.

Results filed as inconclusive are left out. Where a call stands in place of a potency, no number is given. Values without a mark were called inactive. The source made the active and inactive calls. Calls come from the whole dose curve; as a rule, active = well fitted curve in the direction sought with a large enough effect; inconclusive = small, poorly fitted or top-dose-only effect, or another doubt; inactive = no such curve, though single readings can be large; an effect the other way counts as inactive or inconclusive.

Sequence of Cellular tumor antigen p53 (Homo sapiens) (P04637 whole entry, looked up): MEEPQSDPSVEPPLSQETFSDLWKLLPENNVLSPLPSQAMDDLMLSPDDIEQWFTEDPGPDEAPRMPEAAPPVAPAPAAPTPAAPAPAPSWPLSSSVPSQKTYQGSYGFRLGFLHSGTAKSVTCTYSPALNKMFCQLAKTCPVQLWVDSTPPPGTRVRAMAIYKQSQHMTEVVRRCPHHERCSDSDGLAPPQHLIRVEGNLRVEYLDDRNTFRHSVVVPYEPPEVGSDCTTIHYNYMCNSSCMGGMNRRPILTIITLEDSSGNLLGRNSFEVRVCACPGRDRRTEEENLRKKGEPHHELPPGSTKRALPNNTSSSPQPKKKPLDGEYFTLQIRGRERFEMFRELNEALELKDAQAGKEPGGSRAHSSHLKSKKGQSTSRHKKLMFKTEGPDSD

As to `COc1cc(O)cc(O[C@@H]2O[C@H](CO)[C@@H](O[C@@H]3OC[C@](O)(CO)[C@H]3O)[C@H](O)[C@H]2O)c1OC`, in assay [1], the activation is -14.5%. Further, the Potency result in assay [2] is “inactive”.
Taken in the same sequence, the figures for `COc1cc(C2Oc3c(OC)cc(/C=C/C(=O)OC4CC(O)(C(=O)O)CC(O)C4O)cc3C2CO)ccc1O` (stereo unspecified) were -32.8% and “inactive”.
In the same order, the values of `OC[C@H]1O[C@@H](OCc2ccccc2)[C@H](O)[C@@H](O)[C@@H]1O` are -9.16% and “inactive”.
In the same order, the values of `CC(C)(O)C1OC1C1=CC(=O)C2(C)OC2C1O` (stereo unspecified) are 1.79% and “inactive”.
For `CC1(C)CC2C=C(C(=O)O)C3COC(=O)C(O)(CO)C23C1` (stereo unspecified), the activation in assay [1] was -13%. Besides, in assay [2], the Potency result is “inactive”.
As to `CC(C)(O)/C=C/C1=CC(=O)[C@@](C)(O)C[C@H]1O`, the activation in assay [1] was -8.4%. For the same compound, the Potency entry in assay [2] was “inactive”.
Taken in the same sequence, the figures for `CC/C=C\CCO[C@@H]1O[C@H](CO[C@@H]2OC[C@H](O)[C@H](O)[C@H]2O)[C@@H](O)[C@H](O)[C@H]1O` were -3.57% and “inactive”.
For `Fc1ccc2nc(CCC#Cc3ccccn3)cn2c1`, in assay [1], the activation was 2.68%. Also, the Potency entry in assay [2] was “inactive”.
As for `O=C(/C=C/c1ccc(O)c(O)c1)OC[C@H]1O[C@@H](OC2CCCCC2O)[C@H](O)[C@@H](O)[C@@H]1O` (stereo partly specified), the activation in assay [1] is -3.05%. Also, the Potency result in assay [2] was “inactive”.
With `COc1cc(C2OCC3C(c4ccc(OC5OC(CO)C(O)C(O)C5O)c(OC)c4)OCC23)ccc1O` (stereo unspecified), the activation in assay [1] is -24.4%. In assay [2], the Potency entry is “inactive”.
Taken in the same sequence, the figures for `COc1cc(C(=O)OC[C@H]2O[C@@H](OC(C)(C)C(=O)O)[C@H](O)[C@@H](O)[C@@H]2O)cc(OC)c1O` were -29.5% and “inactive”.
Taken in the same sequence, the figures for `CNCc1cc(-c2ccccc2F)n(S(=O)(=O)c2cccnc2)c1` were 12.5% and “inactive”.
As for `COc1cc(/C=C/CO[C@@H]2O[C@H](CO)[C@@H](O)[C@H](O)[C@H]2O)cc(OC)c1O[C@@H]1O[C@H](CO)[C@@H](O)[C@H](O)[C@H]1O`, the activation in assay [1] was 0.893%. In assay [2], the Potency result was “inactive”.
Consider `O=C(O[C@H]1[C@H](Oc2ccc(O)cc2CO)O[C@H](CO)[C@@H](O)[C@@H]1O)c1ccccc1`, for which the activation in assay [1] is -10.7%. Further, the Potency result in assay [2] was “inactive”.
Taken in the same sequence, the figures for `CC(O)/C=C/C1(O)C2(C)COC1(C)CC(O)C2` (stereo unspecified) were 9.82% and “inactive”.
Taken in the same sequence, the figures for `CC1(O)CCC2C(C(=O)O)=COC(OC3OC(CO)C(O)C(O)C3OC(=O)/C=C/c3ccc(O)cc3)C21` (stereo unspecified) were -16% and “inactive”.
Consider `CC1=C(CCC(C)O[C@@H]2O[C@H](CO)[C@@H](O)[C@H](O)[C@H]2O)C(C)(C)CC(O)C1` (stereo partly specified), for which, in assay [1], the activation is -7.63%. In addition, the Potency entry in assay [2] was “inactive”.
Taken in the same sequence, the figures for `CC1=CC(=O)CC(C)(C)C1(O)CCC(C)O` (stereo unspecified) were 0.893% and “inactive”.
In the same order, the values of `CC(=O)OC/C(=C/C(=O)O)CC[C@@H]1C(CO)=CC[C@@H]2C(C)(C)CCC[C@@]12C` are 2.29% and “inactive”.
For the compound `O=C(/C=C/N1C[C@@H]2C[C@@H]1CN2c1ccccn1)c1ccccc1O`, the activation in assay [1] was -4.33%. The Potency entry in assay [2] is “inactive”.
Taken in the same sequence, the figures for `CC(=O)N[C@H]1[C@H](O[C@H]2CC[C@@]3(C)C(CC[C@]4(C)C3CC=C3C5CC(C)(C)CC[C@]5(C(=O)O)[C@H](O[C@@H]5O[C@H](CO)[C@@H](O)[C@H](O)[C@H]5O)C[C@]34C)C2(C)C)O[C@H](CO[C@@H]2OC[C@H](O)[C@H](O)[C@H]2O[C@@H]2OC[C@@H](O)[C@H](O)[C@H]2O)[C@@H](O)[C@@H]1O` (stereo partly specified) were -9.16% and “inactive”.
Regarding `CC(/C=C/C1(O)C(C)CC(O)CC1(C)C)OC1OC(CO)C(O)C(O)C1O` (stereo unspecified), in assay [1], the activation is -12.2%. In addition, in assay [2], the Potency entry is “inactive”.
On to `NC(=O)[C@@H]1CC[C@H](c2ccc(OCc3ccccc3F)cc2)N1`, for which, in assay [1], the activation was -11.6%. Further, in assay [2], the Potency result is “inactive”.
Taken in the same sequence, the figures for `COc1cc([C@@H]2Oc3c(OC)cc(CCCO)cc3[C@@H]2CO[C@@H]2O[C@H](CO)[C@@H](O)[C@H](O)[C@H]2O)ccc1O` were -9.16% and “inactive”.
Taken in the same sequence, the figures for `O=C(/C=C/c1ccc(O)c(O)c1)OCc1ccccc1O[C@@H]1O[C@H](CO)[C@@H](O)[C@H](O)[C@H]1O` were 8.4% and “inactive”.
As for `CC1=CC2C(CC1OC1OC(CO)C(O)C(O)C1O)C(C)CC(=O)C2C(C)C` (stereo unspecified), the activation in assay [1] was 4.58%. The Potency result in assay [2] is “inactive”.
In the same order, the values of `C=CC1C(OC2OC(CO)C(O)C(O)C2O)OC=C(C(=O)OC)C1CC1CC(=O)CC(CCc2ccc(O)cc2)O1` (stereo unspecified) are 19.6% and “inactive”.
`CC1(CO)CC(O)[C@]2(C(=O)O)CCC34CC3(C=CC3[C@]5(C)C(CC[C@]34C)C(C)(CO)[C@@H](O)[C@H](O)[C@@H]5O)C2C1` (stereo partly specified): the activation in assay [1] is 9.92%. For the same compound, the Potency entry in assay [2] is “inactive”.

The values above are taken from PubChem BioAssay (NCATS).
